Hits are enriched below; roughly 7.5% of the tested compounds scored in any of these assays.
NPC1 prom act: qHTS Assay for NPC1 Promoter Activators. Huh7 NPC1 promoter luciferase reporter, 24 h. Potency, µM (top dose mostly 9.22 µM), for the others: at the highest dose activation, actives largely listed as activators. 320,000 tested, 2.4% active. AID 485313, 2010; further: % of control where 0% means no effect; nearly all actives have a fitted effect of over 60% in size
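Stably transfected Huh7 (NPC1 promoter→luciferase), 1500 cells/well in Opti-MEM + 10% FBS, 2 h settle, then compound 24 h at 37 °C. Luminescence after 10 min with Amplite reagent.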
ELG1 genotox: qHTS screen for small molecules that induce genotoxicity in human embryonic kidney (HEK293T) cells expressing luciferase-tagged ELG1; Potency, µM (highest dose often 46 µM), without a hit: at the top dose activity change, positive = activation, usual class: activators; 330,000 tested, 1.3% active; AID 504466, 2011; HEK293T ELG1-luciferase reporter, luminescence, 16 h; further: % of control where 0% means no effect; nearly all actives have a fitted effect of over 60% in size
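DMSO vehicle served as control against compound-treated ELG1-luciferase HEK293T cells; exposure lasted 16 hr at 37 °C and 5% CO2, followed by ONE-Glo luminescence detection after 30 min.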
Rab9 prom act: qHTS Assay for Rab9 Promoter Activators; Huh7 Rab9 promoter-luciferase reporter, luminescence, 24 h; Potency, µM (top dose mostly 9.22 µM), inactives show at the highest dose activation, negative = inhibition, usual class: activators; 320,000 tested, 2.8% active; further: % of control where 0% means no effect; nearly all actives have a fitted effect of over 60% in size
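Luciferase signal after 10 min detection reagent at ambient indicates Rab9 promoter upregulation; stably transfected Huh7 cells were treated 24 h with compound in DMSO at 37 °C, 5% CO2.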
FLuc modulator: qHTS profiling assay for firefly luciferase inhibitor/activator using purifed enzyme and Km concentrations of substrates (counterscreen for miR-21 project); Luciferin 4-monooxygenase (Photinus pyralis), P08659; purified FLuc, Km substrates, luminescence inhibition; Potency, µM (top dose mostly 57.5 µM), for the others: at the top dose activity change, negative = inhibition, usual class: inhibitors; 360,000 tested, 6.9% active; AID 588342, 2011;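 further: plate controls were vehicle for no effect and reference inhibitor for full effect; nearly all actives have a fitted effect of over 55% in size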
Target sequence (P08659 whole entry, looked up): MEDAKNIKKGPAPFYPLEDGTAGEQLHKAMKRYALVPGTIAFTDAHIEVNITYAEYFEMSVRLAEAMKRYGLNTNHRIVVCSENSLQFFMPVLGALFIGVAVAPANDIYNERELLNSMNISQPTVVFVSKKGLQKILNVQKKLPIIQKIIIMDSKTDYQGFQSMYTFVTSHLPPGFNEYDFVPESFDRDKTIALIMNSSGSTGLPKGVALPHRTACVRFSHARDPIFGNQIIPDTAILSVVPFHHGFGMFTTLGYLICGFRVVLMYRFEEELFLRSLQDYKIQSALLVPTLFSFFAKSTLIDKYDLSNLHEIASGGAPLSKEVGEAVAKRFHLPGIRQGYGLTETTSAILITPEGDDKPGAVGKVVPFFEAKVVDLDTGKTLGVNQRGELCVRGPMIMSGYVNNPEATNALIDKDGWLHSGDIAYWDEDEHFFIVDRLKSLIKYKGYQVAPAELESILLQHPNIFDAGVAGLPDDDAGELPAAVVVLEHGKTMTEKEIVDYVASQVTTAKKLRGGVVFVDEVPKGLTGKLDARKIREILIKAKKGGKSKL
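Biochemical qHTS of compounds, final roughly 60 µM downward over six points, against 10 nM purified firefly luciferase using Km concentrations of substrates (10 uM D-luciferin, 10 uM ATP) in Tris acetate pH 7.5 buffer; luminescence output.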
SMN2 splice enh: qHTS Assay for Enhancers of SMN2 Splice Variant Expression. HEK293 SMN2-luciferase splicing reporter, luminescence, 30-36 h. Potency, µM (series often up to 46.1 µM), for the others: at the top dose activity change, positive = activation, hits mostly activators. 210,000 tested, 2.8% active. AID 1458, 2008; further: % of control where 0% means no effect; nearly all actives have a fitted effect of over 55% in size
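HEK293 cells carry an SMN2 minigene-luciferase reporter in which exon 7 inclusion puts luciferase in frame. Cells were seeded at 2000 cells/well, attached for 10-12 hours, then exposed to compounds for 30-36 hours at 37C before ONE-Glo luminescence.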
* hit, by the source's call; ? = inconclusive; . = no result shown; ! = not confirmed by another sample. The call rests on the fitted dose curve; in most records, active means well fitted curve in the direction sought with a large enough effect; inconclusive means small, poorly fitted or top-dose-only effect, or another doubt; inactive means no such curve, though single readings can be large; an effect the other way counts as inactive or inconclusive. Potency means the concentration at half of the fitted maximal effect.

SMILES | NPC1 prom act | ELG1 genotox | Rab9 prom act | FLuc modulator | SMN2 splice enh
CCn1c(SCC(=O)NC2CC2)nnc1-c1ccc(OC)cc1 | 0% | 15% | -2% | 2% | .
NCCC[C@@H](CC(=O)N[C@@H]1CCNC[C@H]1C(=O)N[C@H](CC(=O)N[C@@H](CCC(=O)O)CC(=O)O)Cc1ccccc1)NC(=O)C[C@H](Cc1c[nH]c2ccccc12)NC(=O)[C@@H]1CCCC[C@H]1N | . | . | . | . | 8%
Cc1ccc(S(=O)(=O)N2[C@@H](c3ccc(Br)cc3)C(C(=O)O)=CC[C@H]2c2ccc3c(c2)OCO3)cc1 | . | 0% | . | . | .
Cc1nc2nc(-c3cccnc3)[nH]n2c(=O)c1Cc1ccccc1 | -2% | 11% | 12% | ? | 15%
O=C(Nc1ccc(-n2ccc(C(F)(F)F)n2)cc1)Nc1cccc(Cl)c1 | 19% | -1% | 26% | 11µM* | .
CCOc1ccc2c(c1)nc(SCC(=O)c1cccs1)n2C | ? | ? | 25% | 12µM* | 23%
Cc1nnc2c(Nc3cccc(O)c3)nc3ccccc3n12 | . | . | . | 4% | 22%
Cc1cc(C)nc(N/N=C/c2cc(Br)ccc2O)n1 | -6% | ? | -7% | 8.5µM* | .
C#CCSc1nncn1C(=O)/C=C/c1ccccc1 | -4% | 1% | 0% | 19µM* | -6%
C=CCc1ccc(OCc2ccc(C(=O)O)o2)c(OC)c1 | ? | ? | ? | 4.8µM* | .
CCOC(=O)C(C)C(C)=O (stereo unspecified) | 0% | 1% | -1% | 0% | -7%
Cc1cc(=O)n(CCO)c(O)c1C#N | 1% | 0% | 1% | 1% | 15%
COC(=O)C(C)N1C(=O)S/C(=C\c2ccc(-c3ccc(C(=O)O)cc3C)o2)C1=O (stereo unspecified) | 2.8µM* | ? | 2.2µM* | 17µM* | .
CCC(=O)NCCc1nc2cc(NC(=O)c3ccco3)ccc2n1C | ? | ? | ? | 17µM* | .
CC(C)c1ccc(NC(=O)CSc2nc3ncccc3[nH]2)cc1 | 9% | 3% | 16% | -18% | .
COc1cc(OC)c(NC(=O)c2ccc3c(Cl)c4c(nc3c2)CCCC4)cc1Cl | . | . | . | -1% | -4%
COc1ccc(/C=C(\NC(=O)c2ccc(C)cc2)C(=O)Nc2c(C)n(C)n(-c3ccccc3)c2=O)cc1 | -4% | -2% | -3% | -2% | -6%
CCOc1ccc(N(CC(=O)Nc2cc(Cl)ccc2C)S(C)(=O)=O)cc1 | -17% | -5% | 0% | 0% | .
COc1cccc(/C=N/NC(=O)C(C)Cn2cnc3ccccc32)c1 (stereo unspecified) | -3% | -7% | -5% | 15µM* | .
Cc1oc(-c2ccccc2)cc1C(=O)Nc1ccc(N(C)C)cc1 | 0% | 0% | 0% | 13µM* | -30%
COc1cccc(/C=N/c2oc(-c3ccccc3)cc2C#N)c1O | -2% | -5% | 15% | ? | -10%
O=C(N/N=C/c1ccc(O)cc1)Nc1cccc2nsnc12 | 11% | 1% | 28% | 12µM* | .
CC(Oc1ccccc1)C(=O)Nc1cccc(-c2nc3ccccc3[nH]2)c1 (stereo unspecified) | 0% | -5% | 0% | 12µM* | .
CSc1ccccc1NC(=O)COc1ccc(Cl)cc1 | 15% | 6% | 15% | ? | -2%
CCOc1cccc(-c2cc(-c3n[nH]c(=S)n3CC)c3ccccc3n2)c1 | 8% | -10% | -6% | 12µM* | -16%
SMILES | NPC1 prom act | ELG1 genotox | Rab9 prom act | FLuc modulator | SMN2 splice enh
COC(=O)c1cc(NC(=O)Nc2cccc(Cl)c2)ccc1Cl | 12% | -10% | 9% | 30µM* | -7%
CCOC(=O)C(/C=C(\C#N)C(=O)OCC)=C(/N)N1CCN(c2ccccc2)CC1 | -1% | 2% | -1% | 4% | 1%
CCn1c(=O)cc(SCC(=O)N2CCN(C)CC2)c2ccccc21 | -1% | ? | 2% | 1% | ?
COCCNc1nc(C)cc(-c2cc(-c3ccc(Cl)cc3)on2)n1 | 10% | 0% | 0% | 15µM* | .
Cc1cccc2sc(NC(=O)c3ccc(Cl)s3)nc12 | 2% | 7% | 21% | ? | -33%
Cc1ccc(C(=O)CSc2nnc(C)s2)cc1 | 2.2µM* | ? | 2.2µM* | 13µM* | ?
c1cnc2ccc(-c3ccc4ncccc4c3)cc2c1 | 1µM* | ? | 0.45µM* | 0.6µM* | .
O=C(O)c1cc(N/N=C/c2cccnc2)ccc1Cl | 26% | 5% | 24% | 19µM* | .
CCC(O)OC(O)CC (stereo unspecified) | . | . | . | . | 3%
COc1ccc(C(=O)Nc2nnc(S(=O)(=O)N3CCC(C)CC3)s2)cc1OC | -1% | -1% | -2% | 3.4µM*! | .
Cn1c(-n2cccc2)c(-c2c(-c3ccc(F)cc3)[nH]c3c2c(=O)n(C)c(=O)n3C)c(=O)n(C)c1=O | . | . | . | 1% | .
O=C(Nc1cccc(C(=O)N2CCN(c3ccc(F)cc3)CC2)c1)c1nsc2ccccc12 | . | . | . | 0.85µM* | .
CCc1ccc(C2Sc3ccccc3NC3=C2C(=O)c2ccccc23)cc1 (stereo unspecified) | . | . | . | 11µM* | -79%
CCC(=O)N1CCN(c2ccc(NC(=O)c3ccc(Br)o3)cc2)CC1 | 8% | 15% | 1% | -13% | 13%
Cc1cc(=O)[nH]c(N/N=C/c2ccc(N(C)C)cc2)n1 | 8% | 9% | 0% | ? | .

Screening data deposited in PubChem BioAssay by National Center for Advancing Translational Sciences (NCATS).
